Mdm2 MdmX PPI: inhibitors of human Mdm2-MdmX association, primary screen, cell-based, luminescence, split luciferase, SaOS-2, uHTS | Protein Mdm4 (Homo sapiens) + E3 ubiquitin-protein ligase Mdm2 (Homo sapiens), … | SaOS-2 split-luciferase Mdm2/MdmX complementation | inhibition, % at 8 µM | 330,000 compounds, 3% hits | AID 485346, 2010;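 active = inhibition of at least 50% at 8 µM in the primary screen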
Target sequence (O15151 whole entry, looked up): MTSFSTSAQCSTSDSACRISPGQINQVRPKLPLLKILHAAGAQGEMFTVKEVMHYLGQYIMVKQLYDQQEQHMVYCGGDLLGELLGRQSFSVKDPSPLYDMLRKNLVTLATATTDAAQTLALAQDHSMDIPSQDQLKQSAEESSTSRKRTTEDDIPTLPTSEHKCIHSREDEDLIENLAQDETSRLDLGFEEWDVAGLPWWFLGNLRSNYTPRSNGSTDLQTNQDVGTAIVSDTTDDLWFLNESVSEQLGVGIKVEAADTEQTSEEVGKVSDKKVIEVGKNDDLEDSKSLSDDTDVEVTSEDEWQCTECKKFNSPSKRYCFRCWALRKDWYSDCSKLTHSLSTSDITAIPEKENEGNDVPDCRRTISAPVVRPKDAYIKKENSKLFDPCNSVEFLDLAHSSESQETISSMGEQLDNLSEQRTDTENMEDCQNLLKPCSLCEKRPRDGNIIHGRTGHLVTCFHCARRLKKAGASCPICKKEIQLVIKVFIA
Target sequence (Q00987 whole entry, looked up): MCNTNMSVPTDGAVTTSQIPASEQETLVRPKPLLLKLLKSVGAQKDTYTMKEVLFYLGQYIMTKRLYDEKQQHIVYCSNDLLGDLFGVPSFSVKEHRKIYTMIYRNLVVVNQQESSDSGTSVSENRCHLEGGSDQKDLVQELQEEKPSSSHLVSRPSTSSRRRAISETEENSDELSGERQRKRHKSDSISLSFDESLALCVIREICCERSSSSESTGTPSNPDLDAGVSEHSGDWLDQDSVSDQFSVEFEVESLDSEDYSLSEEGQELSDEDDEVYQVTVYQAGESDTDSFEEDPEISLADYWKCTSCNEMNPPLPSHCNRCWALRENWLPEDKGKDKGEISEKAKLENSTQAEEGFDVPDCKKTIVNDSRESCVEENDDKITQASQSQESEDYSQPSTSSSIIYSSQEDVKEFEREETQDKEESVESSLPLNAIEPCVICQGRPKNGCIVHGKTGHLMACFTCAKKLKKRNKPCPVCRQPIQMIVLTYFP
MPTP block: mitochondrial permeability transition pore inhibitors, primary screen, biochemical, isolated mouse mitochondria, absorbance; inhibition, % at 10 µM; Ca2+ swelling absorbance, 30 min; 360,000 compounds, 1.4% hits; AID 602449, 2012;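 active = inhibition of 50% or more, scaled per plate between neutral and stimulator controls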;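 note: 0% = DMSO wells given calcium and 100% = 1 mM EGTA wells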
Calb FLC: C. albicans growth inhibition with fluconazole, primary screen, CaCi-2 strain, Alamar Blue fluorescence. 300,000 compounds, 0.57% hits. C. albicans CaCi-2 (fluconazole-resistant clinical isolate) + fluconazole, 48 h. growth inhibition, % (no concentration beside the values);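 active = growth inhibition above about 58% in most replicates, limit read from the data, passing the limit was not always enough; inconclusive = exactly half the replicates above a set limit; inactive = most replicates below a set limit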;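 note: all wells also contain fluconazole at 8 µg/ml as a sub-toxic cotreatment; 0% = median of DMSO wells and 100% = median of geldanamycin control wells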
CSC inhib: cancer stem cell viability inhibitors, primary screen, luminescence; cancer stem cell-like cells viability; 300,000 compounds, 1.1% hits; inhibition, % at 7.5 µM; in the data active = inhibition above about 75%; inconclusive = no clear call, values can overlap the other calls; tested in HMLE shEcad cells
Beta cell apopt: inhibitors of cytokine-induced beta cell apoptosis, primary screen, luminescence. AID 435005, 2010. INS-1E cytokine-induced death, ATP luminescence, 48 h; percent of positive-control rescue, neutral wells zero. protection from apoptosis, % (concentration not given with the values). 300,000 compounds, 0.8% hits;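 active = Every replicate reaches about 75%, or at least half do and their mean reaches it too, limit read from the data; inconclusive = At least half of replicates reach the limit but their mean does not; inactive = Under half of replicates reach the limit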;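 note: 0% = cytokine-treated negative control wells and 100% = positive control rescue; higher means more ATP so stronger rescue from cytokine killing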
* = called active by the depositor; ? = inconclusive; . = not tested or not shown. A selection: hits, their analogues and other compounds. The true share with any hit is near 4.8%.

SMILES	Mdm2 MdmX PPI	MPTP block	Calb FLC	CSC inhib	Beta cell apopt
Cc1ccc(-c2c[n+]3c(n2-c2ccccc2)CCC3)cc1	30	2	-8	-15	100*
COc1ccc(C(=O)CC(=O)c2ccc(OC)cc2)cc1	34	0	1	18	-1
CCCC(=O)NC(c1cccs1)c1cc([N+](=O)[O-])c2cccnc2c1O (stereo unspecified)	.	5	40	106*	61
CCCCN(C(=O)COC(=O)CSc1ccc([N+](=O)[O-])cc1)c1c(N)n(CCC)c(=O)[nH]c1=O	9	-2	8	1	-6
Cc1ccc(C)c(S(=O)(=O)Nc2cc(SCC(=O)O)c(O)c3ccccc23)c1	.	40	.	20	130*
CC(C)(C)N(NC(=O)Nc1ccc(F)cc1)C(=O)c1ccccc1	-23	-1	-21	.	.
COc1cc(-c2nnc(SCc3cc(=O)oc4cc(O)c(O)cc34)o2)cc(OC)c1OC	6	3	104*	11	.
CCOC(=O)C1=C(CS(=O)(=O)c2ccccc2)NC(=O)NC1c1ccccc1OC (stereo unspecified)	-1	-1	-4	-11	-7
O=C(CCC(=O)Nc1cccnc1)Nc1cccnc1	-32	2	2	-4	-2
Cc1ccccc1N(C(=O)c1snc(C(N)=O)c1N)C(C(=O)NCc1ccccc1)c1ccc(O)cc1 (stereo unspecified)	-24	1	-8	4	7
CCCCOc1ccccc1C(=O)NNC(=S)NC(=O)c1ccccc1[N+](=O)[O-]	42	6	103*	20	67
CCCc1nc(SCC(=O)NC2CC2)c2c(C)c(C)sc2n1	15	-2	20	-8	3
CN1CCN(c2ccccc2NC(=O)c2cccc([N+](=O)[O-])c2)CC1	2	-3	-10	.	0
CC(C)c1nc2sc3c(NCc4ccccc4)ncnc3c2c2c1COC(C)(C)C2	18	-5	-3	29	-5
Cc1cccc(OCCNc2cc(N3CCN(C)CC3)ccc2[N+](=O)[O-])c1	-5	1	-1	80*	2
O=C(/C=C/c1ccc(F)cc1)c1ccccc1Br	35	-1	-16	108*	-11
COc1ccc(C(=O)/C=C/c2ccc(OCc3ccccc3)cc2)cc1CSCC(=O)O	5	3	-9	79*	3
O=C1CS/C(=N\C(=O)N2c3ccccc3Sc3ccccc32)N1	7	10	95*	25	-10
Cc1ccc(S(=O)(=O)NC(=O)Nc2cc(C(C)(C)C)on2)cc1	-16	1	-4	-6	-7
CCOC(=O)c1[nH]c2ccc(F)cc2c1NC(=O)c1ccccc1C(=O)O	6	0	85*	-14	4
CC(=O)c1c(C)[nH]c(C(=O)OCC(=O)NCCC2=CCCCC2)c1C	22	1	5	-2	-5
CCOc1ccc(CN(C)C(=O)CCNC(=O)c2ccco2)cc1	1	-2	.	-5	-7
c1ccc(-c2nnc(-c3ccccn3)nc2NC2CCCCC2)cc1	17	0	16	-11	96*
C[C@H](CO)N1C[C@H](C)[C@H](CN(C)C(=O)Nc2ccc(C(F)(F)F)cc2)OCc2cnnn2CCCC1=O	.	4	.	.	.
O=c1[nH]c(NCCCO)nc2c1C1(CCCC1)Cc1ccccc1-2	15	4	12	41	104*
SMILES	Mdm2 MdmX PPI	MPTP block	Calb FLC	CSC inhib	Beta cell apopt
CCOc1ccc2nc(S(=O)(=O)NC(=O)C3(C)CCN3C(=O)c3cc(C)n(C)n3)sc2c1 (stereo unspecified)	.	-1	.	.	.
COc1ccc(NC(=O)C2CCN(S(=O)(=O)c3ccc4c(c3)NC(=O)C(C)S4)CC2)cc1 (stereo unspecified)	10	7	-2	-6	6
Cc1ccc(-c2csc3ncnc(-n4cnc5ccccc54)c23)cc1	40	-1	1	77*	-2
Cc1ccc(OCC(=O)NNC(=O)C2CSC3(C)CCC(=O)N23)cc1C (stereo unspecified)	25	-3	.	.	.
CNC(=O)c1nc(C)c(C2(C)CC(c3ccccc3)=NO2)s1 (stereo unspecified)	15	-1	-3	-4	2
Cc1nn(-c2ccccc2)c(Cl)c1C(=O)Nc1nnc(C2CCCCC2)s1	13	0	21	6	6
COc1ccccc1Cc1c(C(C)(C)C)nc2ccc(C)cn12	.	1	.	.	.
CC(C)=CCC/C(C)=C/CCC(C)NCCN1CCNCC1 (stereo unspecified)	27	.	-10	53	7
Brc1ccccc1CN1CCN(Cc2c[nH]c3ccccc23)CC1	48	.	50	4	130*
O=C(Nc1nc(-c2cc(Cl)sc2Cl)cs1)c1cccs1	23	0	6	112*	15
Nc1ccc2c(c1)Oc1ccccc1C=C2	20	4	-8	110*	-13
COc1cccc(/C=N/NC(=O)CNC(=O)c2cccs2)c1O	14	1	0	26	86*
O=C(N/C=N/OCc1ccc(Cl)cc1Cl)NOCc1ncc(C(F)(F)F)cc1Cl	2	3	18	124*	-18
CCOC(=O)c1ccc(-c2cccc(-c3cc(=O)oc4cc(OC)cc(OC)c34)c2)cc1	39	-2	.	.	.
COc1ccc(OCCN2C(=O)c3ccccc3C2=O)c([N+](=O)[O-])c1	9	0	6	7	-7
CCN1C(=O)/C(=C\c2ccncc2)SC1=Nc1ccc(C)c(C)c1	25	1	3	84*	8
COc1ccccc1CNc1nc2cc(-c3ccccc3C)sc2c(=O)n1C	.	0	.	.	.
CCn1c2ccccc2c2cc(/C=N/NC(=O)c3cc(O)cc(O)c3)ccc21	-5	0	14	84*	3
CCn1c2ccccc2c2cc(NC(=O)c3cccc([N+](=O)[O-])c3)ccc21	21	3	-3	88*	15
CN(N=Cc1ccc([N+](=O)[O-])cc1)c1ccccn1	.	0	.	.	.
CC(C)(C)CN1CCC(Oc2cccc(C(=O)NCCCOc3cccnc3)c2)CC1	27	2	-9	-1	105*
COc1cc(C(C(=O)NC(C)(C)C)N(Cc2ccccc2)C(=O)c2cnccn2)cc(OC)c1OC (stereo unspecified)	12	0	-1	-8	3
O=C(O)c1ccccc1C(=O)NNc1ccc(Cl)cc1	13	2	-28	91*	-4

Screens from PubChem BioAssay.
